From PubChem BioAssay (Tox21)
Values without a mark were called inactive. The source made the active and inactive calls. Calls follow the shape of the dose curve; as a rule, active = well fitted curve in the direction sought with a large enough effect in the repeat runs; inconclusive = weak or mixed curves; inactive = flat fitted curve, though single readings scatter.

Assay: qHTS assay to test for compound auto fluorescence at 590 nm (red) in HepG2 cell free culture (AID 720684)
Conditions: cell-free medium autofluorescence, red 540/590 nm; series mostly up to 91.3 µM; fluorescence, % of Rose Bengal: at the top concentration
Summary of the method: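 Compounds are added to culture medium (MEM, 10% FBS) lacking cells, then fluorescence is read at excitation 540 nm, emission 590 nm, with Rose Bengal sodium as the equivalency standard.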
% is scaled to controls: 0 for no effect and ±100 for the full control effect.

Which “fluorescence, % of Rose Bengal” value does the source give for `COC(=O)c1ccc(I)cc1S(=O)(=O)NC(=O)Nc1nc(C)nc(OC)n1` here?
The value was 0.0449%.

For `CCCOC(C(=O)OC1CCN(C)CC1)(c1ccccc1)c1ccccc1`, which “fluorescence, % of Rose Bengal” value is on record?
Its value is 0.0437% [at 46 µM].

With `CCC(C)O` (stereo unspecified) as the molecule, how does the “fluorescence, % of Rose Bengal” value read?
The value was -0.047% [at 95.7 µM].

With `CCCCc1ncc(/C=C(\Cc2cccs2)C(=O)O)n1Cc1ccc(C(=O)O)cc1` as the molecule, how does the “fluorescence, % of Rose Bengal” value read?
Its value is -0.231% [at 46 µM].

With `CCCCNc1ccc(C(=O)OCCOCCOCCOCCOCCOCCOCCOCCOCCOC)cc1` as the molecule, how does the fluorescence, % of Rose Bengal read?
Its fluorescence, % of Rose Bengal is -0.448% [at 18.6 µM].

With `CC(C)Nc1ccc(NC(C)C)c2c1C(=O)c1ccccc1C2=O` as the molecule, how does the “fluorescence, % of Rose Bengal” value read?
Its value is -0.0069% [at 46 µM].

Which “fluorescence, % of Rose Bengal” value does the source give for `CC[N+]1(CC)CCC(=C(c2ccccc2)c2ccccc2)C1C` (stereo unspecified) here?
The value was 0.124% [at 46 µM].

For `CC(C)OC(=O)C(C)N(C(=O)c1ccccc1)c1ccc(F)c(Cl)c1` (stereo unspecified), which “fluorescence, % of Rose Bengal” value is on record?
The value was 0.028%.

With `Cc1cccc(C)c1NC(=O)CN(CC(=O)O)CC(=O)O` as the molecule, how does the “fluorescence, % of Rose Bengal” value read?
Its value is 0.1% [at 46 µM].

With `OC(CN1CCC(Cc2ccc(F)cc2)CC1)c1ccc(Cl)cc1` (stereo unspecified) as the molecule, how does the “fluorescence, % of Rose Bengal” value read?
Its value is 0.0015% [at 46 µM].

Which “fluorescence, % of Rose Bengal” value does the source give for `O=C(c1ccc(F)cc1)C1CCN(CCn2c(=S)[nH]c3ccccc3c2=O)CC1` here?
Its value is 0.0106% [at 46 µM].

With `CCCCC` as the molecule, how does the Potency read?
The Potency was “inactive”.

With `CCCCCCCC#N` as the molecule, how does the “fluorescence, % of Rose Bengal” value read?
The value was 0.147%.

Which “fluorescence, % of Rose Bengal” value does the source give for `O=[N+]([O-])c1ccc(NCCO)c(OCCO)c1` here?
Its value is 0.0005%.

For `C=CCOC(=O)CCC1CCCCC1`, which “fluorescence, % of Rose Bengal” value is on record?
Its value is -0.525%.

Which “fluorescence, % of Rose Bengal” value does the source give for `O=C(OCCCCCCOC(=O)c1ccccc1)c1ccccc1` here?
The value was 0.0781%.

For `C/C=C/C(=O)CC`, which fluorescence, % of Rose Bengal is on record?
The fluorescence, % of Rose Bengal was 0.0791% [at 18.6 µM].

Which “fluorescence, % of Rose Bengal” value does the source give for `CCCCC(CC)COC(=O)CCCCCCCCC(=O)OCC(CC)CCCC` (stereo unspecified) here?
The value was -0.0691%.

For `CCOc1ccc(O)cc1`, which “fluorescence, % of Rose Bengal” value is on record?
The value was 0.111%.

For `CC[N+](C)(CC)CCOC(=O)C(O)(c1ccccc1)C1CCCCC1` (stereo unspecified), which “fluorescence, % of Rose Bengal” value is on record?
Its value is 0.0433% [at 46 µM].

For `O=C(O)CC(=O)C(=O)O`, which “fluorescence, % of Rose Bengal” value is on record?
Its value is -0.0444%.

Which “fluorescence, % of Rose Bengal” value does the source give for `O=S(=O)(Oc1ccc(Cl)cc1)c1ccccc1` here?
Its value is -0.198%.

Which “fluorescence, % of Rose Bengal” value does the source give for `COC(C)OC` here?
The value was 0.047%.

Which “fluorescence, % of Rose Bengal” value does the source give for `O=C(NCCO[N+](=O)[O-])c1cccnc1` here?
Its value is 0.0171% [at 46 µM].

Which “fluorescence, % of Rose Bengal” value does the source give for `CCN(CC)CCOC(=O)C(c1ccccc1)C1CCCCC1` (stereo unspecified) here?
The value was 0.0237% [at 46 µM].

For `O=C1c2ccccc2S(=O)(=O)N1CCCCN1CCN(c2ncccn2)CC1`, which “fluorescence, % of Rose Bengal” value is on record?
The value was 0.129% [at 46 µM].

Which “fluorescence, % of Rose Bengal” value does the source give for `CC1OC(=O)C(C)OC1=O` (stereo unspecified) here?
The value was 0.0057%.

For `C=CC(=O)OCCOc1ccccc1`, which “fluorescence, % of Rose Bengal” value is on record?
The value was -0.0241%.

With `CCC(Cl)CCC(Cl)C(Cl)CC(Cl)C(Cl)C(Cl)CCl` (stereo unspecified) as the molecule, how does the “fluorescence, % of Rose Bengal” value read?
Its value is -0.0079%.

For `COc1ccc(C(=O)c2ccc(OC)cc2O)c(O)c1`, which “fluorescence, % of Rose Bengal” value is on record?
Its value is 0.18%.

Which “fluorescence, % of Rose Bengal” value does the source give for `Brc1c2ccccc2cc2ccccc12` here?
Its value is 0.0731%.

With `O=C1C(O)=C(O)C(=O)C(O)=C1O` as the molecule, how does the “fluorescence, % of Rose Bengal” value read?
The value was 0.12% [at 46 µM].

Which “fluorescence, % of Rose Bengal” value does the source give for `CCCCC(CC)COC(=O)COc1ccc(Cl)cc1Cl` (stereo unspecified) here?
Its value is -0.0554% [at 95.7 µM].

With `C[N+]1(CC2COC(c3ccccc3)(C3CCCCC3)O2)CCCCC1` (stereo unspecified) as the molecule, how does the “fluorescence, % of Rose Bengal” value read?
Its value is -0.186% [at 46 µM].

For `COc1ccc(C)cc1[N+](=O)[O-]`, which “fluorescence, % of Rose Bengal” value is on record?
Its value is 0.0982% [at 95.7 µM].

Which Potency does the source give for `CNC(=O)CN(CCN(CCN(CC(=O)[O-])CC(=O)NC)CC(=O)[O-])CC(=O)[O-].O.[Gd+3]` here?
Its Potency is “inactive”.

For `Cc1c(N)cccc1[N+](=O)[O-]`, which “fluorescence, % of Rose Bengal” value is on record?
Its value is -0.181% [at 95.7 µM].

Which “fluorescence, % of Rose Bengal” value does the source give for `c1cc(CCCc2ccncc2)ccn1` here?
Its value is -0.017%.

Assay: qHTS assay to test for compound auto fluorescence at 460 nm (blue) in HepG2 cell free culture (AID 720685)
Conditions: Cell-free culture medium, blue autofluorescence 405/460 nm; series mostly up to 91.3 µM; fluorescence, % of fluorescent control: at the top concentration
Summary of the method: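 Compound (23 nL) or DMSO pinned into cell-free MEM with 10% FBS; blue fluorescence read at 405/460 nm excitation/emission, expressed as auto-fluorescence equivalency to triamterene.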

With `COC(=O)c1ccc(I)cc1S(=O)(=O)NC(=O)Nc1nc(C)nc(OC)n1` as the molecule, how does the “fluorescence, % of fluorescent control” value read?
The value was 0.183%.

For `CCCOC(C(=O)OC1CCN(C)CC1)(c1ccccc1)c1ccccc1`, which “fluorescence, % of fluorescent control” value is on record?
The value was 0.0981% [at 46 µM].

With `CCC(C)O` (stereo unspecified) as the molecule, how does the “fluorescence, % of fluorescent control” value read?
The value was -0.0489% [at 95.7 µM].

With `CCCCc1ncc(/C=C(\Cc2cccs2)C(=O)O)n1Cc1ccc(C(=O)O)cc1` as the molecule, how does the “fluorescence, % of fluorescent control” value read?
Its value is -0.062% [at 46 µM].

For `CCCCNc1ccc(C(=O)OCCOCCOCCOCCOCCOCCOCCOCCOCCOC)cc1`, which fluorescence, % of fluorescent control is on record?
The fluorescence, % of fluorescent control was -0.106% [at 18.6 µM].

Which “fluorescence, % of fluorescent control” value does the source give for `CC(C)Nc1ccc(NC(C)C)c2c1C(=O)c1ccccc1C2=O` here?
The value was -0.238% [at 46 µM].

Which “fluorescence, % of fluorescent control” value does the source give for `CC[N+]1(CC)CCC(=C(c2ccccc2)c2ccccc2)C1C` (stereo unspecified) here?
The value was 0.0247% [at 46 µM].

With `CC(C)OC(=O)C(C)N(C(=O)c1ccccc1)c1ccc(F)c(Cl)c1` (stereo unspecified) as the molecule, how does the “fluorescence, % of fluorescent control” value read?
Its value is 0.0246%.

With `Cc1cccc(C)c1NC(=O)CN(CC(=O)O)CC(=O)O` as the molecule, how does the “fluorescence, % of fluorescent control” value read?
Its value is -0.0024% [at 46 µM].

With `OC(CN1CCC(Cc2ccc(F)cc2)CC1)c1ccc(Cl)cc1` (stereo unspecified) as the molecule, how does the “fluorescence, % of fluorescent control” value read?
Its value is -0.0129% [at 46 µM].

With `O=C(c1ccc(F)cc1)C1CCN(CCn2c(=S)[nH]c3ccccc3c2=O)CC1` as the molecule, how does the “fluorescence, % of fluorescent control” value read?
Its value is 0.0949% [at 46 µM].

Which outcome does the source give for `CCCCC` here?
The outcome was “inactive”.

Which “fluorescence, % of fluorescent control” value does the source give for `CCCCCCCC#N` here?
Its value is 0.0798%.

For `O=[N+]([O-])c1ccc(NCCO)c(OCCO)c1`, which “fluorescence, % of fluorescent control” value is on record?
Its value is -0.759%.

With `C=CCOC(=O)CCC1CCCCC1` as the molecule, how does the “fluorescence, % of fluorescent control” value read?
The value was -0.0184%.

For `O=C(OCCCCCCOC(=O)c1ccccc1)c1ccccc1`, which “fluorescence, % of fluorescent control” value is on record?
The value was 0.0205%.

For `C/C=C/C(=O)CC`, which fluorescence, % of fluorescent control is on record?
The fluorescence, % of fluorescent control was -0.0097% [at 18.6 µM].

For `CCCCC(CC)COC(=O)CCCCCCCCC(=O)OCC(CC)CCCC` (stereo unspecified), which “fluorescence, % of fluorescent control” value is on record?
The value was 0.125%.

For `CCOc1ccc(O)cc1`, which “fluorescence, % of fluorescent control” value is on record?
The value was 0.019%.

For `CC[N+](C)(CC)CCOC(=O)C(O)(c1ccccc1)C1CCCCC1` (stereo unspecified), which “fluorescence, % of fluorescent control” value is on record?
The value was -0.0148% [at 46 µM].

For `O=C(O)CC(=O)C(=O)O`, which “fluorescence, % of fluorescent control” value is on record?
Its value is 0.103%.

For `O=S(=O)(Oc1ccc(Cl)cc1)c1ccccc1`, which “fluorescence, % of fluorescent control” value is on record?
The value was -0.0085%.

For `COC(C)OC`, which “fluorescence, % of fluorescent control” value is on record?
Its value is 0.0393%.

For `O=C(NCCO[N+](=O)[O-])c1cccnc1`, which “fluorescence, % of fluorescent control” value is on record?
The value was -0.0189% [at 46 µM].

Which “fluorescence, % of fluorescent control” value does the source give for `CCN(CC)CCOC(=O)C(c1ccccc1)C1CCCCC1` (stereo unspecified) here?
The value was 0.0609% [at 46 µM].

For `O=C1c2ccccc2S(=O)(=O)N1CCCCN1CCN(c2ncccn2)CC1`, which “fluorescence, % of fluorescent control” value is on record?
Its value is 0.0369% [at 46 µM].

For `CC1OC(=O)C(C)OC1=O` (stereo unspecified), which “fluorescence, % of fluorescent control” value is on record?
Its value is 0.0201%.

For `C=CC(=O)OCCOc1ccccc1`, which “fluorescence, % of fluorescent control” value is on record?
Its value is 0.0707%.

Which “fluorescence, % of fluorescent control” value does the source give for `CCC(Cl)CCC(Cl)C(Cl)CC(Cl)C(Cl)C(Cl)CCl` (stereo unspecified) here?
The value was -0.107%.

With `COc1ccc(C(=O)c2ccc(OC)cc2O)c(O)c1` as the molecule, how does the “fluorescence, % of fluorescent control” value read?
The value was 0.0899%.

For `Brc1c2ccccc2cc2ccccc12`, which “fluorescence, % of fluorescent control” value is on record?
The value was 1.35%.

With `O=C1C(O)=C(O)C(=O)C(O)=C1O` as the molecule, how does the “fluorescence, % of fluorescent control” value read?
The value was 0.215% [at 46 µM].

For `CCCCC(CC)COC(=O)COc1ccc(Cl)cc1Cl` (stereo unspecified), which “fluorescence, % of fluorescent control” value is on record?
Its value is -0.105% [at 95.7 µM].

Which “fluorescence, % of fluorescent control” value does the source give for `C[N+]1(CC2COC(c3ccccc3)(C3CCCCC3)O2)CCCCC1` (stereo unspecified) here?
Its value is 0% [at 46 µM].

Which “fluorescence, % of fluorescent control” value does the source give for `COc1ccc(C)cc1[N+](=O)[O-]` here?
Its value is 0.112% [at 95.7 µM].

Which outcome does the source give for `CNC(=O)CN(CCN(CCN(CC(=O)[O-])CC(=O)NC)CC(=O)[O-])CC(=O)[O-].O.[Gd+3]` here?
The outcome was “inactive”.

With `Cc1c(N)cccc1[N+](=O)[O-]` as the molecule, how does the “fluorescence, % of fluorescent control” value read?
The value was -0.0428% [at 95.7 µM].

With `c1cc(CCCc2ccncc2)ccn1` as the molecule, how does the “fluorescence, % of fluorescent control” value read?
The value was 0.0465%.
